Key:
Experiment in all cases: DAPPL (digital affinity profiling via proximity ligation, sequencing); 10 mM Tris-HCl pH 7.5, 50 mM NaCl, 1 mM DTT, 4% glycerol, room temperature, 30 min; GST-TFs on glutathione beads, 16-mer random dsDNA library, 0.1% formaldehyde crosslink after washing; high values mean tight binding
FEV = biological target: T1, FEV (Homo sapiens, UniProt Q99581 1-238); details: protein: recombinant; tags: N-terminal GST; dsDNA, one strand shown
T1 sequence: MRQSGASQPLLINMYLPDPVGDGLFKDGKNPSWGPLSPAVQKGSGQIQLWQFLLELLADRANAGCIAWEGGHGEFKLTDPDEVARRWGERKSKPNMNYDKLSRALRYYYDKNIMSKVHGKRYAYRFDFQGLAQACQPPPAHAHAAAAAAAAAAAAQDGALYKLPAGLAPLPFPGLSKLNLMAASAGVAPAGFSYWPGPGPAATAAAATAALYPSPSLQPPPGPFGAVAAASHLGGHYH
Method in brief: (§1)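 Human transcription factors fused to GST were expressed in yeast, captured on glutathione beads, given DNA barcodes and pooled with a GST-only negative control. Pools were incubated with 200 nmole of a 16-mer random double-stranded DNA library in Tris/NaCl/DTT/glycerol buffer at room temperature for 30 min. They were then washed, crosslinked with 0.1% formaldehyde, proximity-ligated (BsaI/T4 ligase, 1 h, 37 °C), PCR-amplified and sequenced on an Illumina NextSeq500. Binding signal is each 6-mer's read frequency for a factor divided by its frequency for the GST control.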

ETV5 = ETV5 (Homo sapiens, UniProt P41161 1-510); details: protein: recombinant; tags: N-terminal GST; dsDNA, one strand shown
Sequence of ETV5 (P41161 whole entry): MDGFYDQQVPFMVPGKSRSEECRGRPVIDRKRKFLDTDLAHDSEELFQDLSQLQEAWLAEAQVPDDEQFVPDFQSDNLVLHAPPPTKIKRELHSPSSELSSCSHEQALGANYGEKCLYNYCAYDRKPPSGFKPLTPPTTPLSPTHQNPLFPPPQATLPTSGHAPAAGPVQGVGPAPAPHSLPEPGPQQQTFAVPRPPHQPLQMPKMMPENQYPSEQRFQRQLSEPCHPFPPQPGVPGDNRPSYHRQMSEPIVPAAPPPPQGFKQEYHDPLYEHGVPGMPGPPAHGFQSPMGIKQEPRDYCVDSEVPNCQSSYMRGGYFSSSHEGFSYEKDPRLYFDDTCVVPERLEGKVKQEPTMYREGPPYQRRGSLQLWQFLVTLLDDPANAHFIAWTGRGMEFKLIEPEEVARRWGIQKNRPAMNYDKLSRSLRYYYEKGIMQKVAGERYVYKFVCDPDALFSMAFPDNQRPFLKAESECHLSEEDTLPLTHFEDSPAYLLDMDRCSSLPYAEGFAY
Method in brief: as §1

HSF1 = HSF1 (Homo sapiens, UniProt Q00613 1-529); details: protein: recombinant; tags: N-terminal GST; chain copies: 3; dsDNA, one strand shown
Sequence of HSF1 (Q00613 whole entry): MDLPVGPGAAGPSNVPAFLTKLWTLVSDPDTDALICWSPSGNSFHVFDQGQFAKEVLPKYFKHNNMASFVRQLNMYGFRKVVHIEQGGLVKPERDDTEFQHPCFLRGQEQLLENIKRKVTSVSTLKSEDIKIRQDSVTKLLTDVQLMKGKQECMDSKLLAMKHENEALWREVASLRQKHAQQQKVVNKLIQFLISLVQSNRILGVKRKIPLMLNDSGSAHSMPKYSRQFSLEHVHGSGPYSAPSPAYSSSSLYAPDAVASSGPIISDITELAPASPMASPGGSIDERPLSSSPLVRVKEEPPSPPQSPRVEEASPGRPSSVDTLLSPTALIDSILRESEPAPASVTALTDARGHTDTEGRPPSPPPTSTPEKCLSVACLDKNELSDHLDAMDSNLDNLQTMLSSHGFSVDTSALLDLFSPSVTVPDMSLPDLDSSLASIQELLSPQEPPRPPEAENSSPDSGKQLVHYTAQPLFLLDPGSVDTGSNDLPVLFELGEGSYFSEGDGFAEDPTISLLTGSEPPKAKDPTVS
Method in brief: as §1

SPIC = biological target: T2, SPIC (Homo sapiens, UniProt Q8N5J4 1-248); details: protein: recombinant; tags: N-terminal GST; dsDNA, one strand shown
T2 sequence: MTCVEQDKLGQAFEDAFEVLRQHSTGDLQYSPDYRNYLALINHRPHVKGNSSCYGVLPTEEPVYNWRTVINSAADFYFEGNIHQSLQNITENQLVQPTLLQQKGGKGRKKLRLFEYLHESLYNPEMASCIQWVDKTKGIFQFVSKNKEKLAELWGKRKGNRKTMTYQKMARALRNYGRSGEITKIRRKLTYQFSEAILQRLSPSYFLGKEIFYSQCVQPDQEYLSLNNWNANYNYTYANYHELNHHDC
Method in brief: as §1

ELF4 = ELF4 (Homo sapiens, UniProt Q99607 1-663); details: protein: recombinant; tags: N-terminal GST; dsDNA, one strand shown
Sequence of ELF4 (Q99607 whole entry): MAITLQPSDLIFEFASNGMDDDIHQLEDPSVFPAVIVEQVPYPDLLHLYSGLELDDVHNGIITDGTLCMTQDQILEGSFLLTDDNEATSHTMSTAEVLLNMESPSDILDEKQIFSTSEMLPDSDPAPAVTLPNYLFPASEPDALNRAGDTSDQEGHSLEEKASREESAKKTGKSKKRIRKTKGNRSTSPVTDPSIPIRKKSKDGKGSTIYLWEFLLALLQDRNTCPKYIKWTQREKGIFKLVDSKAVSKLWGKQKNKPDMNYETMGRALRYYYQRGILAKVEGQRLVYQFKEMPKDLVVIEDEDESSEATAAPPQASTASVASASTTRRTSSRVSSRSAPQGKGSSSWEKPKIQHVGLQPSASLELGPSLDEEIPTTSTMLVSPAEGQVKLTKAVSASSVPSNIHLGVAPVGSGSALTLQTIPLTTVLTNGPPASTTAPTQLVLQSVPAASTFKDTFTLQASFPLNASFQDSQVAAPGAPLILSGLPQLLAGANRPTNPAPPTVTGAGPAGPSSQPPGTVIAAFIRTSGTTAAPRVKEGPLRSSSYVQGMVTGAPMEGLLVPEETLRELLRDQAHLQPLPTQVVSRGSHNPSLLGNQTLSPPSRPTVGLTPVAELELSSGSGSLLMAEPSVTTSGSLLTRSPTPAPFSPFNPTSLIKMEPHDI
Method in brief: as §1

ELK4 = biological target: T3, ELK4 (Homo sapiens, UniProt P28324-2 1-405); details: protein: recombinant; tags: N-terminal GST; dsDNA, one strand shown
T3 sequence: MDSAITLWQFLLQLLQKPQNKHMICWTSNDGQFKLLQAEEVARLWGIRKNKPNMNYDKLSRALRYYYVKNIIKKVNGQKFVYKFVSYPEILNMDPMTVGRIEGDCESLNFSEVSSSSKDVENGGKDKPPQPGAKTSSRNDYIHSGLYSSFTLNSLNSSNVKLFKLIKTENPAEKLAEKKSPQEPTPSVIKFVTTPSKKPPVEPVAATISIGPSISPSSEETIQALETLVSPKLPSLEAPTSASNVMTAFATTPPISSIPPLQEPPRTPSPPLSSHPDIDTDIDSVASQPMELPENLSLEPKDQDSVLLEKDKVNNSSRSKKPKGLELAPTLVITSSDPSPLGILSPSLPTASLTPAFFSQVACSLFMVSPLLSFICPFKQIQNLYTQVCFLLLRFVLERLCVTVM
Method in brief: as §1

ETV2 = biological target: T4, ETV2 (Homo sapiens, UniProt O00321 1-342); details: protein: recombinant; tags: N-terminal GST; dsDNA, one strand shown
T4 sequence: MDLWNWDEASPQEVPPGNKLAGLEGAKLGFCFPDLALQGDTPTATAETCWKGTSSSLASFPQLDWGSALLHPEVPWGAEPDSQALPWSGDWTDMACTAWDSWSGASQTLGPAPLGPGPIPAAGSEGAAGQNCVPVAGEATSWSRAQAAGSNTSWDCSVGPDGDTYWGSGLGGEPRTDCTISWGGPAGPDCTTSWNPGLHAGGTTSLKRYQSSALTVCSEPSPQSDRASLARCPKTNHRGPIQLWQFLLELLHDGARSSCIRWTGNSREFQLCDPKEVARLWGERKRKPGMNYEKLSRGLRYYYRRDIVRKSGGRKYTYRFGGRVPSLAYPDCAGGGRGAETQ
Method in brief: as §1

ELF3 = biological target: T5, ELF3 (Homo sapiens, UniProt P78545 1-371); details: protein: recombinant; tags: N-terminal GST; dsDNA, one strand shown
T5 sequence: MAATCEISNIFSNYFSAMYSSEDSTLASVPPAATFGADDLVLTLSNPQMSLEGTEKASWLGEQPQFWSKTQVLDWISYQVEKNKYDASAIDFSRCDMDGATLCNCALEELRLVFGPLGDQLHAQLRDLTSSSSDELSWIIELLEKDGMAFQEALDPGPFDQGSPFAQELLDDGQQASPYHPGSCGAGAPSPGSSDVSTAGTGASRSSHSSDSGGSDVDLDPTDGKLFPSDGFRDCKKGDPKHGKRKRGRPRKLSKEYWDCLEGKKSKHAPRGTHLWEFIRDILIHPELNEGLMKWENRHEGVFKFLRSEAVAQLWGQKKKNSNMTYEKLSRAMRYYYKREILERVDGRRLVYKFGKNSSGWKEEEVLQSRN
Method in brief: as §1

CRX = CRX (Homo sapiens, UniProt O43186 1-299); details: protein: recombinant; tags: N-terminal GST; dsDNA, one strand shown
Sequence of CRX (O43186 whole entry): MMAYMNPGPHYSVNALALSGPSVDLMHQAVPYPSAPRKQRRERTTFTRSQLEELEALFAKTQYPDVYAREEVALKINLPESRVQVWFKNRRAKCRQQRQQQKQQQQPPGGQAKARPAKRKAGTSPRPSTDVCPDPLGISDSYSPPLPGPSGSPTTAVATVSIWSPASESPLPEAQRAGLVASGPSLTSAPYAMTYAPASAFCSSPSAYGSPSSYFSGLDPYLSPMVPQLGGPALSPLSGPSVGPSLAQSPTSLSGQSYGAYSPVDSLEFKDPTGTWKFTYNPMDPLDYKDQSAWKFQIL
Method in brief: as §1

ETV1 = ETV1 (Homo sapiens, UniProt P50549 1-477); details: protein: recombinant; tags: N-terminal GST; dsDNA, one strand shown
Sequence of ETV1 (P50549 whole entry): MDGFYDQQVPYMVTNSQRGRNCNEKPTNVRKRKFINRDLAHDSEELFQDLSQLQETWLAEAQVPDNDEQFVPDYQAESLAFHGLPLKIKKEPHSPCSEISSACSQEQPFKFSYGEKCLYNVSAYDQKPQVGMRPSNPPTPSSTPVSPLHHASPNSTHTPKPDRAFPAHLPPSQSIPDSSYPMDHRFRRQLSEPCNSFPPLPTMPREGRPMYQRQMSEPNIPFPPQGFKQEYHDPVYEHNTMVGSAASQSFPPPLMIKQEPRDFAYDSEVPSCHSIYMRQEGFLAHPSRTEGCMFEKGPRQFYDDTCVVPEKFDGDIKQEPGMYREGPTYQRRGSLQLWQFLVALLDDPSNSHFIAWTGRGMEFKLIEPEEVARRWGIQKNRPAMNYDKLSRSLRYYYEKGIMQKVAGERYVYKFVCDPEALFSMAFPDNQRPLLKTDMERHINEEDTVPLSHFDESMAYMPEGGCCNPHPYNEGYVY
Method in brief: as §1

ERF = biological target: T6, ERF (Homo sapiens, UniProt P50548 1-548); details: protein: recombinant; tags: N-terminal GST; dsDNA, one strand shown
T6 sequence: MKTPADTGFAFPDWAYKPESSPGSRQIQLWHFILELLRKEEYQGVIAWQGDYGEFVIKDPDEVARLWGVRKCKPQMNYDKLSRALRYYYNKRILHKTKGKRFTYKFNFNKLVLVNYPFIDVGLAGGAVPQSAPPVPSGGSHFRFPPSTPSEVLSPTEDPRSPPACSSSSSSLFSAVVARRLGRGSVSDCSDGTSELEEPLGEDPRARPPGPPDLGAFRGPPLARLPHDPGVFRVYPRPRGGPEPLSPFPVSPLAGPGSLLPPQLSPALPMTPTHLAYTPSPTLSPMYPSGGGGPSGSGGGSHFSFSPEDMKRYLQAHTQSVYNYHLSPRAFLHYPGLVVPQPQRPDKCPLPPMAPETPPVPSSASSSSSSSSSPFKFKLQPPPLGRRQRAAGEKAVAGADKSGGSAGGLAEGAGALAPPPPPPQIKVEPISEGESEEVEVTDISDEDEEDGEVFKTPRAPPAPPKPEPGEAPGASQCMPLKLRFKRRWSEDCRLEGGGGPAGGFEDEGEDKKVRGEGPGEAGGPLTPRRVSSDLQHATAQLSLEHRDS
Method in brief: as §1

ETV3L = biological target: T7, ETV3L (Homo sapiens, UniProt Q6ZN32 1-361); details: protein: recombinant; tags: N-terminal GST; dsDNA, one strand shown
T7 sequence: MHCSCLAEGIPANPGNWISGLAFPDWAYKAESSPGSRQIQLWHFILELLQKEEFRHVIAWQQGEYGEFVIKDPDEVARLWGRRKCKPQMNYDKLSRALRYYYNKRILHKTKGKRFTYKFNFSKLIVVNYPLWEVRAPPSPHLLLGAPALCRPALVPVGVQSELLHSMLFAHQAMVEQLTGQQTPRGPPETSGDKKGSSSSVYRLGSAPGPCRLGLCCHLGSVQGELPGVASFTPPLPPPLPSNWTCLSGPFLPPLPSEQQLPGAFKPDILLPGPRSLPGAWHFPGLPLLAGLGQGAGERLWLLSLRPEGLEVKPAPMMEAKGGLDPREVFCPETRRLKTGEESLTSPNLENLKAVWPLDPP
Method in brief: as §1

ETS2 = biological target: T8, ETS2 (Homo sapiens, UniProt P15036 1-469); details: protein: recombinant; tags: N-terminal GST; dsDNA, one strand shown
T8 sequence: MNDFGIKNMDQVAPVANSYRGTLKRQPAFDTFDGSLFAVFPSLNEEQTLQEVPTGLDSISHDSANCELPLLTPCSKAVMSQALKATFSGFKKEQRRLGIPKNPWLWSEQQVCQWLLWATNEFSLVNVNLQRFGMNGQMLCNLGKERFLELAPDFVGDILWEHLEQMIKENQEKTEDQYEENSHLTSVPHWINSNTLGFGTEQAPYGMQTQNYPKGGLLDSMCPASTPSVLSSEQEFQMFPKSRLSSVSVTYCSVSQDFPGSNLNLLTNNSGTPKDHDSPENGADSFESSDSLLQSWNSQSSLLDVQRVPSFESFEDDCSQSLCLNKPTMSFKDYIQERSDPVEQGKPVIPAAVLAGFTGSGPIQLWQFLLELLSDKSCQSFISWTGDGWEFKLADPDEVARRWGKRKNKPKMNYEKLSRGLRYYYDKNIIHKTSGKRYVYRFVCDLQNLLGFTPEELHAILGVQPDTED
Method in brief: as §1

SPDEF = biological target: T9, SPDEF (Homo sapiens, UniProt O95238 1-335); details: protein: recombinant; tags: N-terminal GST; dsDNA, one strand shown
T9 sequence: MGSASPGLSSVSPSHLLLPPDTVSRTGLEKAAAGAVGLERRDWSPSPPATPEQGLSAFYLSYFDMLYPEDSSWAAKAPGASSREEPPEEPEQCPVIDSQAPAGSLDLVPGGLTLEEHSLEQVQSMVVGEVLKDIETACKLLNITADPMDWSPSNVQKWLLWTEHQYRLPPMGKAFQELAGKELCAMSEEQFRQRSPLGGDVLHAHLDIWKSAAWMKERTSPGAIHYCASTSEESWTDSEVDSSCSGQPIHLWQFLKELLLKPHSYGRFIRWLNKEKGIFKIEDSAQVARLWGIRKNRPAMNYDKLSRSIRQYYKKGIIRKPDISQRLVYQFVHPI
Method in brief: as §1

ETV7 = biological target: T10, ETV7 (Homo sapiens, UniProt Q9Y603 1-341); details: protein: recombinant; tags: N-terminal GST; dsDNA, one strand shown
T10 sequence: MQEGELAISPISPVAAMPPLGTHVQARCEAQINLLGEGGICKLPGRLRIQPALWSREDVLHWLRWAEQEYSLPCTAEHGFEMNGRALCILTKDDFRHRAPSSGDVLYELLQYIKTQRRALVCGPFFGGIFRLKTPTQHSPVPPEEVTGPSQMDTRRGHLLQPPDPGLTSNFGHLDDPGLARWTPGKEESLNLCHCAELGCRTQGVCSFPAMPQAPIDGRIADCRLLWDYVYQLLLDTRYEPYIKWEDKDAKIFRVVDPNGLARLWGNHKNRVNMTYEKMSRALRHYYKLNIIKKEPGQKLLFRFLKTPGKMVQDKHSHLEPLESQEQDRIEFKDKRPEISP
Method in brief: as §1

ELF5 = biological target: T11, ELF5 (Homo sapiens, UniProt Q9UKW6-2 1-255); details: protein: recombinant; tags: N-terminal GST; dsDNA, one strand shown
T11 sequence: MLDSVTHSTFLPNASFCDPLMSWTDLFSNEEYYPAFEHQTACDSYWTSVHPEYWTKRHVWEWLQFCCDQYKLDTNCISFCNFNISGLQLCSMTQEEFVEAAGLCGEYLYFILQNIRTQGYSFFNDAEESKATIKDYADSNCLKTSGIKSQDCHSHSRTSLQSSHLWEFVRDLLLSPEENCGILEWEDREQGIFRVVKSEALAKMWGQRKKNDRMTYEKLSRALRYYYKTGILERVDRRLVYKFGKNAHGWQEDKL
Method in brief: as §1

ETV3 = biological target: T12, ETV3 (Homo sapiens, UniProt P41162-2 1-143); details: protein: recombinant; tags: N-terminal GST; dsDNA, one strand shown
T12 sequence: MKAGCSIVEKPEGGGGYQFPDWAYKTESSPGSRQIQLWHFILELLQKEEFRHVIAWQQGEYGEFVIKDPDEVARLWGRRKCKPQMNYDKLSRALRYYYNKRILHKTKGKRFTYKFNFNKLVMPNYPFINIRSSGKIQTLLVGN
Method in brief: as §1

ETV6 = ETV6 (Homo sapiens, UniProt P41212 1-452); details: protein: recombinant; tags: N-terminal GST; dsDNA, one strand shown
Sequence of ETV6 (P41212 whole entry): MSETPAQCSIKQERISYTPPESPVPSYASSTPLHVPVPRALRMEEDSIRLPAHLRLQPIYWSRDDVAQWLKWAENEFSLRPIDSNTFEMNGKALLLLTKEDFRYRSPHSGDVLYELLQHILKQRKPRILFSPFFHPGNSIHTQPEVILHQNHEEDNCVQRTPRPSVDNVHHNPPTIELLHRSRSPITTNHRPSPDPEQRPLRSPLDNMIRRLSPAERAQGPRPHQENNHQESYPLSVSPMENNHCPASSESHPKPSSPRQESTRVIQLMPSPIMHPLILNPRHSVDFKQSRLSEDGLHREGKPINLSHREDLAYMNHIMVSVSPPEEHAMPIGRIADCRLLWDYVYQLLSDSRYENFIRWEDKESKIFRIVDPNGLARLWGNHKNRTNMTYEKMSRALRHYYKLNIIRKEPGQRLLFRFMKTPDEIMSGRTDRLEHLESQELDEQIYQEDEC
Method in brief: as §1

## TCTAAG
FEV
  binding signal: 1.13 fold enrichment (6-mer frequency, TF over GST control)
ETV5
  binding signal: 1.3 fold enrichment (6-mer frequency, TF over GST control)
HSF1
  binding signal: 1.49 fold enrichment (6-mer frequency, TF over GST control)
SPIC
  binding signal: 1.21 fold enrichment (6-mer frequency, TF over GST control)
ELF4
  binding signal: 1.25 fold enrichment (6-mer frequency, TF over GST control)
ELK4
  binding signal: 1.2 fold enrichment (6-mer frequency, TF over GST control)
ETV2
  binding signal: 1.29 fold enrichment (6-mer frequency, TF over GST control)
ELF3
  binding signal: 1.27 fold enrichment (6-mer frequency, TF over GST control)
CRX
  binding signal: 1.86 fold enrichment (6-mer frequency, TF over GST control)
ETV1
  binding signal: 1.25 fold enrichment (6-mer frequency, TF over GST control)
ERF
  binding signal: 1.25 fold enrichment (6-mer frequency, TF over GST control)
ETV3L
  binding signal: 1.17 fold enrichment (6-mer frequency, TF over GST control)
ETS2
  binding signal: 1.23 fold enrichment (6-mer frequency, TF over GST control)
SPDEF
  binding signal: 1.1 fold enrichment (6-mer frequency, TF over GST control)
ETV7
  binding signal: 1.29 fold enrichment (6-mer frequency, TF over GST control)
ELF5
  binding signal: 1.23 fold enrichment (6-mer frequency, TF over GST control)
ETV3
  binding signal: 1.24 fold enrichment (6-mer frequency, TF over GST control)
ETV6
  binding signal: 1.17 fold enrichment (6-mer frequency, TF over GST control)

Reference: PMC7862700, “An all-to-all approach to the identification of sequence-specific readers for epigenetic DNA modifications on cytosine”
